Measurements as given in PMC7862700, “An all-to-all approach to the identification of sequence-specific readers for epigenetic DNA modifications on cytosine”.

Assays:
Test in all cases: DAPPL (digital affinity profiling via proximity ligation, sequencing); 10 mM Tris-HCl pH 7.5, 50 mM NaCl, 1 mM DTT, 4% glycerol, room temperature, 30 min; GST-TFs on glutathione beads, 16-mer random dsDNA library, 0.1% formaldehyde crosslink after washing; high values mean tight binding
FLI1 = biological target: T1, FLI1 (Homo sapiens, UniProt Q01543 1-452); settings: protein: recombinant; tags: N-terminal GST; dsDNA, one strand shown
T1 sequence: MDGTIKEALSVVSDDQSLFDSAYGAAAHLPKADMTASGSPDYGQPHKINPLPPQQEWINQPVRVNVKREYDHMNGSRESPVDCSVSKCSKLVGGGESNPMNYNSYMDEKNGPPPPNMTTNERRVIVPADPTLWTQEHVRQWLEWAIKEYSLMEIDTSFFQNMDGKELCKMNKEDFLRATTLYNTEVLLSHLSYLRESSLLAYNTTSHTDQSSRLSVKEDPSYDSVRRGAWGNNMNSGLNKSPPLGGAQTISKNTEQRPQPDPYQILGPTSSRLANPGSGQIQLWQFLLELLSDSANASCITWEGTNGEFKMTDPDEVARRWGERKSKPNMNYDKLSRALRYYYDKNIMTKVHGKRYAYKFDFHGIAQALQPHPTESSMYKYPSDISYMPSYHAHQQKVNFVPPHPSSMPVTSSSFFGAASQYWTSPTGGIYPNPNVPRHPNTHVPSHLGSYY
Summary of the method: (§1)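 Beads coated with glutathione captured GST-fused human transcription factors that had been expressed in yeast, and the factors were then given DNA barcodes and pooled with a tag-only sample. The pools were incubated with 200 nmole of a random double-stranded 16-mer DNA library in Tris/NaCl/DTT/glycerol buffer for 30 min at room temperature, washed, crosslinked with 0.1% formaldehyde and proximity-ligated with BsaI/T4 ligase at 37 °C for 1 h. PCR amplification and Illumina NextSeq500 sequencing came last. Binding signal is each hexamer's read frequency for a factor divided by its frequency for the tag-only sample.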

ELK1 = biological target: T2, ELK1 (Homo sapiens, UniProt P19419 1-428); settings: protein: recombinant; tags: N-terminal GST; dsDNA, one strand shown
T2 sequence: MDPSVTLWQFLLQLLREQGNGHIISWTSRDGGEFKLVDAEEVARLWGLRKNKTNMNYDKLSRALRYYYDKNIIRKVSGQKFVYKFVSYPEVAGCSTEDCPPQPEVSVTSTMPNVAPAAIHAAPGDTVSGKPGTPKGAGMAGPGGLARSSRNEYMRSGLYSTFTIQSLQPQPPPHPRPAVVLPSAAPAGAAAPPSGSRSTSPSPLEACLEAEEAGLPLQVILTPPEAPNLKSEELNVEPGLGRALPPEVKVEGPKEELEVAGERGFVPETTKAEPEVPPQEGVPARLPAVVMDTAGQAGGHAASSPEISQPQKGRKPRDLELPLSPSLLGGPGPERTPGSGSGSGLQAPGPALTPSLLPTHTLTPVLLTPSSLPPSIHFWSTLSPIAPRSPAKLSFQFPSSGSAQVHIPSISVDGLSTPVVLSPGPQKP
Summary of the method: as §1

GABPA = biological target: T3, GABPA (Homo sapiens, UniProt Q06546 1-454); settings: protein: recombinant; tags: N-terminal GST; dsDNA, one strand shown
T3 sequence: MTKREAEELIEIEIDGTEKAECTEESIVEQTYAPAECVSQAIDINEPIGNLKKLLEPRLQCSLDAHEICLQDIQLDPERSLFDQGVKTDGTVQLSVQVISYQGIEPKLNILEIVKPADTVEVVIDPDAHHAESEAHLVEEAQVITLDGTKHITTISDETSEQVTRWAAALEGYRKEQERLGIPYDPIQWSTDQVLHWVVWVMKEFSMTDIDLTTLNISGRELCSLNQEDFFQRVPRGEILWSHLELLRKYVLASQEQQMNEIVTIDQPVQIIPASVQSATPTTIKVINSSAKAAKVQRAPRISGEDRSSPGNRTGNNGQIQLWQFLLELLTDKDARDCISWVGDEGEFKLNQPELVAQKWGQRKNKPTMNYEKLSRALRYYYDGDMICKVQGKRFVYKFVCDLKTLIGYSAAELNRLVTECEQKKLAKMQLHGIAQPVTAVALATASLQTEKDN
Summary of the method: as §1

ERG = biological target: T4, ERG (Homo sapiens, UniProt P11308 1-479); settings: protein: recombinant; tags: N-terminal GST; dsDNA, one strand shown
T4 sequence: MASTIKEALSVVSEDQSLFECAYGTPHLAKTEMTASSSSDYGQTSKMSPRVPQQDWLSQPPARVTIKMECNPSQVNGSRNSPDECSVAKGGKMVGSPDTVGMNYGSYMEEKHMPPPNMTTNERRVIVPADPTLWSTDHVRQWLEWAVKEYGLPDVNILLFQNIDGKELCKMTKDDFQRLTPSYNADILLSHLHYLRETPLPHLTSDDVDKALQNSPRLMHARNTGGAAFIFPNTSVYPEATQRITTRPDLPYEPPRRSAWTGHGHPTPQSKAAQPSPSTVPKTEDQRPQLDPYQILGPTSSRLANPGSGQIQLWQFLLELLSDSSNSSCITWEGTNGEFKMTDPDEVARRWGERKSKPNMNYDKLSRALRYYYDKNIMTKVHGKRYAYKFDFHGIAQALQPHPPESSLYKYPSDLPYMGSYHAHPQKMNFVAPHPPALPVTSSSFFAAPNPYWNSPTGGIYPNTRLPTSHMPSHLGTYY
Summary of the method: as §1

ELF1 = ELF1 (Homo sapiens, UniProt P32519 1-619); settings: protein: recombinant; tags: N-terminal GST; dsDNA, one strand shown
Chain of ELF1 (P32519 whole entry): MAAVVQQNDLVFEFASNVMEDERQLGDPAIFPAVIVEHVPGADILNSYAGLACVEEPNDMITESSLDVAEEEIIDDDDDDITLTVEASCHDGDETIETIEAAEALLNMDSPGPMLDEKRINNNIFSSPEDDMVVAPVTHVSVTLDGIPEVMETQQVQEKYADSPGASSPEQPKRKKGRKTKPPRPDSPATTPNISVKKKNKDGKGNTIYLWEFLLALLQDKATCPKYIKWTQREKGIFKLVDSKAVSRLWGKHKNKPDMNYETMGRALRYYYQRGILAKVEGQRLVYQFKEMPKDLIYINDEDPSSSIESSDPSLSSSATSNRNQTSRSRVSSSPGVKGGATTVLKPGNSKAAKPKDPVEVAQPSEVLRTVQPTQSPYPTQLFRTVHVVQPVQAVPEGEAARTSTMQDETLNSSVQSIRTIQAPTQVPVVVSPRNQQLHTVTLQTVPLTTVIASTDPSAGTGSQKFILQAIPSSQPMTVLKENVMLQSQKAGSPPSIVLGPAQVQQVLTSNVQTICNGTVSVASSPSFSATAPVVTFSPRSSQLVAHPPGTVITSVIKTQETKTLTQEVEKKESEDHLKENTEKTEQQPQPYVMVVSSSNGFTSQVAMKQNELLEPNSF
Summary of the method: as §1

EHF = biological target: T5, EHF (Homo sapiens, UniProt Q9NZC4 1-300); settings: protein: recombinant; tags: N-terminal GST; dsDNA, one strand shown
T5 sequence: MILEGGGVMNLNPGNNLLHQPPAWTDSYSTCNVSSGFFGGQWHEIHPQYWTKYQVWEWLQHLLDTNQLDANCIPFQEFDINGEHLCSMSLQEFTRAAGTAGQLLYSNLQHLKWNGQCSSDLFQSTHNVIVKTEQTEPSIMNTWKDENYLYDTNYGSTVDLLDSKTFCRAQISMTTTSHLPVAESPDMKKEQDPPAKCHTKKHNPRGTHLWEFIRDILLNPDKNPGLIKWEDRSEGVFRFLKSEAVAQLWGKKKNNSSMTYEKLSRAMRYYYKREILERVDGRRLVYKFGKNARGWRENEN
Summary of the method: as §1

SPI1 = SPI1 (Homo sapiens, UniProt P17947 1-270); settings: protein: recombinant; tags: N-terminal GST; dsDNA, one strand shown
Summary of the method: as §1

SPIB = SPIB (Homo sapiens, UniProt Q01892 1-262); settings: protein: recombinant; tags: N-terminal GST; dsDNA, one strand shown
Chain of SPIB (Q01892 whole entry): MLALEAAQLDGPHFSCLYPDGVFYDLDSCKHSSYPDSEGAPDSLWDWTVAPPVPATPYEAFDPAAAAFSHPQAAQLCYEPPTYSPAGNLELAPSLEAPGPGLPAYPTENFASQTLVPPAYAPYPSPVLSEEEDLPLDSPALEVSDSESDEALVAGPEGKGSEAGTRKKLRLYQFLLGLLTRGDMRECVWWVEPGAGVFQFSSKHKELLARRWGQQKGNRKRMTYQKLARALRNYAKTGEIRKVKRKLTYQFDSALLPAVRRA
Summary of the method: as §1

FEV = biological target: T6, FEV (Homo sapiens, UniProt Q99581 1-238); settings: protein: recombinant; tags: N-terminal GST; dsDNA, one strand shown
T6 sequence: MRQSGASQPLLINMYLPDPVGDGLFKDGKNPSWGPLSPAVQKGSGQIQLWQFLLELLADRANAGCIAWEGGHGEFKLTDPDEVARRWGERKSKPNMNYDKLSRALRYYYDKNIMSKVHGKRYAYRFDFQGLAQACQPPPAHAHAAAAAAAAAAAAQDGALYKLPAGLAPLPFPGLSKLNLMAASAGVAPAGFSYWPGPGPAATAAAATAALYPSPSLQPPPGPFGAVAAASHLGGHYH
Summary of the method: as §1

ETV5 = ETV5 (Homo sapiens, UniProt P41161 1-510); settings: protein: recombinant; tags: N-terminal GST; dsDNA, one strand shown
Chain of ETV5 (P41161 whole entry): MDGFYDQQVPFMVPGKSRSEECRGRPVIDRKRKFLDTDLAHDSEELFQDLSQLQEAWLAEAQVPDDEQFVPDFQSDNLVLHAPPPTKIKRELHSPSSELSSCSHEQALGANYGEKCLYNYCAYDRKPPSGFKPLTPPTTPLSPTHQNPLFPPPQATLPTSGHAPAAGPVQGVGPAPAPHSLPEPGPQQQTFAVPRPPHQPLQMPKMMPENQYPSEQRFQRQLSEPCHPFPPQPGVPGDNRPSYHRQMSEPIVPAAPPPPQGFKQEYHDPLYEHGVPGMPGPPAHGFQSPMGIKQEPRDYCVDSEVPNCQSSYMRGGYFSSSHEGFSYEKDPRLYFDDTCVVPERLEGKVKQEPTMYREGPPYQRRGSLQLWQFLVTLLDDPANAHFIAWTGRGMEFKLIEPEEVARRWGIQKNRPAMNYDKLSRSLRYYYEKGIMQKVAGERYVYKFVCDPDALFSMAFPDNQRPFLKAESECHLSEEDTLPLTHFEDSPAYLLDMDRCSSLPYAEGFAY
Summary of the method: as §1

HSF1 = HSF1 (Homo sapiens, UniProt Q00613 1-529); settings: protein: recombinant; tags: N-terminal GST; chain copies: 3; dsDNA, one strand shown
Chain of HSF1 (Q00613 whole entry): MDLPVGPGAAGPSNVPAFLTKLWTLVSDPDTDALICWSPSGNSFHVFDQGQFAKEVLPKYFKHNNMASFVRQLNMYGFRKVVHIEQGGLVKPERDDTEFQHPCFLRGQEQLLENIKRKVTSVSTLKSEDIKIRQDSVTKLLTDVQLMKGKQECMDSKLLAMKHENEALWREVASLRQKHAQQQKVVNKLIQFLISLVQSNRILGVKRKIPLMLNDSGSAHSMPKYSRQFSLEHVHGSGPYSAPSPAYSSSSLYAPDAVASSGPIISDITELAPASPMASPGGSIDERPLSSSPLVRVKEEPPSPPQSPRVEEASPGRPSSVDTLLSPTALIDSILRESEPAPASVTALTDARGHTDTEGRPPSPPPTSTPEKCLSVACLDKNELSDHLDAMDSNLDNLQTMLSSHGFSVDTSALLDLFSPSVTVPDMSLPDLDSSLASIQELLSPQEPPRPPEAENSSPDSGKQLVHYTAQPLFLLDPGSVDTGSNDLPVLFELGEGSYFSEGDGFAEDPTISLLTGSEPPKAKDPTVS
Summary of the method: as §1

SPIC = biological target: T7, SPIC (Homo sapiens, UniProt Q8N5J4 1-248); settings: protein: recombinant; tags: N-terminal GST; dsDNA, one strand shown
T7 sequence: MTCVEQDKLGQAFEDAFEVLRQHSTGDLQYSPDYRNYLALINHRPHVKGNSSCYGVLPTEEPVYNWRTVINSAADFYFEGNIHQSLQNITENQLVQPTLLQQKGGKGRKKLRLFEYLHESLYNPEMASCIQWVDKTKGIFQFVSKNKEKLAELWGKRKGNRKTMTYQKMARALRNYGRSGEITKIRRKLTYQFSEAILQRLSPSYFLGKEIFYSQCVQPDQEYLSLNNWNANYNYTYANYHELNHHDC
Summary of the method: as §1

ELF4 = ELF4 (Homo sapiens, UniProt Q99607 1-663); settings: protein: recombinant; tags: N-terminal GST; dsDNA, one strand shown
Chain of ELF4 (Q99607 whole entry): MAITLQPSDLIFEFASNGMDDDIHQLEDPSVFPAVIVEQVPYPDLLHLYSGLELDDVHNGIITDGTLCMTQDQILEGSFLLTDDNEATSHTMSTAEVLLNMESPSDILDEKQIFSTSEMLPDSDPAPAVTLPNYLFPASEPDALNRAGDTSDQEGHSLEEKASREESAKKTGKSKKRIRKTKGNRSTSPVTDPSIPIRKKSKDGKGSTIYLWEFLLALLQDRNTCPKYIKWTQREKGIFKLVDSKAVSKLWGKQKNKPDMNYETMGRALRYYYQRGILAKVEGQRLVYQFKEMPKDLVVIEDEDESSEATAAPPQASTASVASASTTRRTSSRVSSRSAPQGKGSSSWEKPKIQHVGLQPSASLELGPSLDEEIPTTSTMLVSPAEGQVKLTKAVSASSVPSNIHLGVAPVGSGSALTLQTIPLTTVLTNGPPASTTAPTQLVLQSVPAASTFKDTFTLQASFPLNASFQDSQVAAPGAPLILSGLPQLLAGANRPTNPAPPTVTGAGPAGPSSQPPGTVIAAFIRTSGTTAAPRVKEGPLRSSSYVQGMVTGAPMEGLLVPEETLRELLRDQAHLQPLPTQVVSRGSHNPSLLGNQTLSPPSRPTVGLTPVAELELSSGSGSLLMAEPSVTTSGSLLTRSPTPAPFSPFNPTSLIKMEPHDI
Summary of the method: as §1

ETV2 = biological target: T8, ETV2 (Homo sapiens, UniProt O00321 1-342); settings: protein: recombinant; tags: N-terminal GST; dsDNA, one strand shown
T8 sequence: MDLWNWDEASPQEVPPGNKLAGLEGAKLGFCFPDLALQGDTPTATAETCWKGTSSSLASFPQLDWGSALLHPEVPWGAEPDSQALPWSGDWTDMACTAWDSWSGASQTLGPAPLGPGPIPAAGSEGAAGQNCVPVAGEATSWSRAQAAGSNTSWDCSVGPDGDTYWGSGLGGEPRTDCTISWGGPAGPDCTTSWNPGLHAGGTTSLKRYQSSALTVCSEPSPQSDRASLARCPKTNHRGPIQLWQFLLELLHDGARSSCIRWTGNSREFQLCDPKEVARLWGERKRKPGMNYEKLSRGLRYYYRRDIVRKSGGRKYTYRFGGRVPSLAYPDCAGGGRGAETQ
Summary of the method: as §1

ELF3 = biological target: T9, ELF3 (Homo sapiens, UniProt P78545 1-371); settings: protein: recombinant; tags: N-terminal GST; dsDNA, one strand shown
T9 sequence: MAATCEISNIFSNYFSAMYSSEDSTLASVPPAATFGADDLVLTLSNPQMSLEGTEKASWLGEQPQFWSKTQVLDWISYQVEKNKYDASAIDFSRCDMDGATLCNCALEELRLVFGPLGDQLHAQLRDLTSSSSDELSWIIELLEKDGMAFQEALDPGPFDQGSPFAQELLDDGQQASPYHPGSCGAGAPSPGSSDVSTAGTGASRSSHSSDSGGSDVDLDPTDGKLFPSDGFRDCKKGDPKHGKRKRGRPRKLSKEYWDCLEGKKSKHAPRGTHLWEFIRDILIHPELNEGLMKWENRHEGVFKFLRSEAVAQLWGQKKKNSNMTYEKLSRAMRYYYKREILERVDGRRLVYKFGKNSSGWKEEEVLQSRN
Summary of the method: as §1

ETV1 = ETV1 (Homo sapiens, UniProt P50549 1-477); settings: protein: recombinant; tags: N-terminal GST; dsDNA, one strand shown
Chain of ETV1 (P50549 whole entry): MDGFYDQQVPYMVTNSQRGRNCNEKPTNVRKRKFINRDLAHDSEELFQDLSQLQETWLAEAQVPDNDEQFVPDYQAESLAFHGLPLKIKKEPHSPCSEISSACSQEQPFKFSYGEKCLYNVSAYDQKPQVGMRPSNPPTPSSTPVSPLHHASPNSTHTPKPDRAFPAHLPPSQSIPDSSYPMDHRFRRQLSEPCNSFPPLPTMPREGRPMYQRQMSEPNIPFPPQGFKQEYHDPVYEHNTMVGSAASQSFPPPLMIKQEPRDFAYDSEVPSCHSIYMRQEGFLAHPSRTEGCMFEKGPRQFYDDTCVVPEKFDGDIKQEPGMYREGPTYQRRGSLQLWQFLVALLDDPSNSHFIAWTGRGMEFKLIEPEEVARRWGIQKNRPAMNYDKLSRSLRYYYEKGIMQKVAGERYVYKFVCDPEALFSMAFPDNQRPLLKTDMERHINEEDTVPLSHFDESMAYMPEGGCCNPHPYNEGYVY
Summary of the method: as §1

GCTCTG
binding signal (FLI1): 1.18 fold enrichment (6-mer frequency, TF over GST control)
binding signal (ELK1): 1.26 fold enrichment (6-mer frequency, TF over GST control)
binding signal (GABPA): 1.03 fold enrichment (6-mer frequency, TF over GST control)
binding signal (ERG): 1.01 fold enrichment (6-mer frequency, TF over GST control)
binding signal (ELF1): 1.08 fold enrichment (6-mer frequency, TF over GST control)
binding signal (EHF): 1.15 fold enrichment (6-mer frequency, TF over GST control)
binding signal (SPI1): 1.11 fold enrichment (6-mer frequency, TF over GST control)
binding signal (SPIB): 1.1 fold enrichment (6-mer frequency, TF over GST control)
binding signal (FEV): 1.25 fold enrichment (6-mer frequency, TF over GST control)
binding signal (ETV5): 1.15 fold enrichment (6-mer frequency, TF over GST control)
binding signal (HSF1): 1.08 fold enrichment (6-mer frequency, TF over GST control)
binding signal (SPIC): 1.18 fold enrichment (6-mer frequency, TF over GST control)
binding signal (ELF4): 1.17 fold enrichment (6-mer frequency, TF over GST control)
binding signal (ETV2): 1 fold enrichment (6-mer frequency, TF over GST control)
binding signal (ELF3): 1.04 fold enrichment (6-mer frequency, TF over GST control)
binding signal (ETV1): 1.28 fold enrichment (6-mer frequency, TF over GST control)
